According to PubChem BioAssay (NCATS):
Results filed as inconclusive are left out. A number with no mark means an inactive call. Active and inactive are the calls of the source. Calls follow the shape of the dose curve; as a rule, active = well fitted curve in the direction sought with a large enough effect; inconclusive = small, poorly fitted or top-dose-only effect, or another doubt; inactive = no such curve, though single readings can be large; an effect the other way counts as inactive or inconclusive.

Molecular target: Aldehyde dehydrogenase, mitochondrial (Homo sapiens) (UniProt P05091)
Assay: qHTS for Inhibitors of the Aldehyde Dehydrogenase Family (ALDH2) Primary screen (AID 2061308);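 also: plate controls were vehicle for no effect and reference inhibitor for full effect; nearly all actives have a fitted effect of over 55% in size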
Conditions: ALDH2 enzyme inhibition qHTS, 1536-well; series mostly up to 56 µM; activity change, negative = inhibition: at the top concentration

| SMILES | activity change, negative = inhibition | Potency |
| --- | --- | --- |
| Cc1cc(C)n2ncc(C(=O)NCc3ccco3)c2n1 | -4.27% |  |
| Cc1c(P(=S)(c2ccccc2)c2ccccc2)c2ccccc2n1Cc1ccccc1 | -4.31% |  |
| C[C@H]1CC[C@@]2(OC1)O[C@H]1CC3C4CC[C@H]5C[C@@H](O)CC[C@]5(C)C4=CC(=O)[C@]3(C)[C@H]1[C@@H]2C (stereo not given in full) | -0.94% [at 28 µM] |  |
| Cc1ccc(S(=O)(=O)Nc2cccc3cccnc23)cc1 | -0.755% |  |
| Cc1ccc(S(=O)(=O)Nc2cc3c(cc2C(=O)Nc2nc(-c4ccccc4)cs2)OCO3)cc1 | -1.11% |  |
| COC(=O)C1=CO[C@@H](O[C@@H]2O[C@H](CO)[C@@H](O)[C@H](O)[C@H]2O)[C@H]2[C@@H]1[C@H](O)[C@H](O)[C@]2(C)O | -3.76% [at 28 µM] |  |
| O=C(Nc1ccc(-c2nc3ccccc3[nH]2)cc1)Nc1ccc2occc2c1 | 9.28% |  |
| C=Cc1nc(Nc2cc(F)cc(F)c2)nc(NC2CCCC2)n1 | 7.07% |  |
| Cc1cccc(CNc2nc(-c3ccccc3C(C)C)ncc2C)c1 | -7.33% |  |
| Cc1ccc(C2N=C(Nc3nc4ccccc4o3)NC3=C2C(=O)CCC3)cc1 (stereo not given) | -16.1% |  |
| O=S(=O)(Nc1nccs1)c1ccc(NCc2cc(Cl)ccc2O)cc1 | 9.46% |  |
| C=C1C(=O)O[C@@H]2/C=C(\CO)CC/C=C(\CO)[C@H](OC(C)=O)C(OC(=O)C(C)CC)C12 (stereo not given in full) | 11.4% [at 28 µM] |  |
| CCN(CC)CCCn1c(-c2ccccc2)nc2c(NCCOC)nc(C)nc21 | 7.75% |  |
| Oc1ccc(CNc2nccc3ccccc23)c2cccnc12 | -9.23% |  |
| Oc1ccc(CNCc2ccc3c(c2)OCO3)c2cccnc12 | -4.61% |  |
| COc1ccc(Nc2nc(-c3ccncc3)nc3ccccc23)cc1F | 5.28% |  |
| O=C(Nc1cc(C(F)(F)F)cc(C(F)(F)F)c1)Nc1nnc(-c2ccncc2)s1 | 5.52% |  |
| Cc1cc(C)cc(Cn2ncc3c4sc(C)cc4n(C)c3c2=O)c1 | -8.36% |  |
| COCC1CCCN(C(=O)CC(c2ccc3c(c2)OCO3)c2c(O)cc(OC)cc2OC)C1 (stereo not given) | 3.36% [at 114 µM] |  |
| CCOc1ccc(CCNC(=O)c2cc3sccc3n2C)cc1OCC | -15.4% |  |

| SMILES | activity change, negative = inhibition | Potency |
| --- | --- | --- |
| COc1cccc(CNc2ccc(S(=O)(=O)Nc3nccs3)cc2)c1 | 0.468% |  |
| Cc1ccsc1CN(C)c1ncnc2ccc(-c3ccc([C@@H](C)O)o3)cc12 | 0.702% |  |
| COCCNc1nc(C)nc2c1nc(-c1ccccc1)n2C1CCN(Cc2ccccc2)C1 (stereo not given) | 2.42% |  |
| O=c1c2ccc(Cl)cc2nc2sc(Nc3ccc4c(c3)CCC4)nn12 | -14.2% |  |
| Cc1cc(C)nc(NC(=S)N2CCN(c3ccccn3)CC2)c1 |  | inactive |
| O=S(=O)(Nc1ccc(S(=O)(=O)Nc2nccs2)cc1)c1ccc2ccccc2c1 | 6.64% |  |
| O=C1CCCC2=C1C(c1[nH]ncc1Cl)NC(=NCc1ccccn1)N2 (stereo not given) | 6.84% |  |
| Cc1cn([C@H]2C[C@H](N[S+](=O)([O-])c3ccc4c(c3)OCCO4)[C@@H](CO)O2)c(=O)[nH]c1=O | 7.89% |  |
| Cc1nc(N2CCOCC2)c2nc(-c3ccccc3)n(CCCN(C)C)c2n1 | 10.7% |  |
| Cc1ccc(-c2nc3c(c(SCC(=O)Nc4cccc(C(=O)O)c4)n2)Cc2cccc(C)c2O3)cc1 | 2.35% |  |
| Cc1noc(C)c1-c1ccc2ncnc(NCc3ccc(Br)cc3)c2c1 | -0.319% |  |
| CN1CCN(Nc2nn3c(=O)c4ccccc4nc3s2)CC1 | -4.59% |  |
| Cc1ccc(-c2nc(NCC(=O)Nc3cccc(C(=O)O)c3)c3ccccc3n2)cc1 | -3.75% |  |
| C=C1C(=O)O[C@@H]2/C=C(/C)[C@@H](OC(C)=O)C/C=C(\C)C[C@@H](OC(=O)/C(=C/CO)CO)[C@@H]12 | 19.8% [at 28 µM] |  |
| N#CN1CCC(NC(=O)c2ccc(F)cc2)CC1 | 12.4% |  |
| CCc1ccc(NC(=O)C(=O)NNC(=O)Cc2ccc(Cl)c(Cl)c2)cc1 | -9.42% |  |
| COCCNc1nc(C)nc2c1nc(-c1ccccc1)n2CCN1CCCC1 | 2.7% |  |
| O=C1c2ccccc2C(=O)N1c1cccc(Cl)c1 | 7.21% |  |
| Cc1ccc(OCCn2c(CCNCC3CCCCC3)nc3ccccc32)cc1 | 1.99% |  |
| COc1ccc([S+](=O)([O-])N2CCCN([S+](=O)([O-])c3ccc(OC)c(N)c3)CC2)cc1N | 2.6% |  |

Molecular target: Retinaldehyde dehydrogenase 3 (Homo sapiens) (UniProt P47895)
Assay: qHTS for Inhibitors of the Aldehyde Dehydrogenase Family (ALDH1A3) Primary screen (AID 2061315);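 also: plate controls were DMSO vehicle for no effect and reference inhibitor for full effect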
Conditions: ALDH inhibition qHTS; series mostly up to 56 µM; activity change, negative = inhibition: at the top concentration

| SMILES | activity change, negative = inhibition | Potency |
| --- | --- | --- |
| Cc1cc(C)n2ncc(C(=O)NCc3ccco3)c2n1 | -3.41% |  |
| Cc1c(P(=S)(c2ccccc2)c2ccccc2)c2ccccc2n1Cc1ccccc1 | 7.11% |  |
| C[C@H]1CC[C@@]2(OC1)O[C@H]1CC3C4CC[C@H]5C[C@@H](O)CC[C@]5(C)C4=CC(=O)[C@]3(C)[C@H]1[C@@H]2C (stereo not given in full) | 15.4% [at 28 µM] |  |
| Cc1ccc(S(=O)(=O)Nc2cccc3cccnc23)cc1 | 6.2% |  |
| Cc1ccc(S(=O)(=O)Nc2cc3c(cc2C(=O)Nc2nc(-c4ccccc4)cs2)OCO3)cc1 | 0.318% |  |
| COC(=O)C1=CO[C@@H](O[C@@H]2O[C@H](CO)[C@@H](O)[C@H](O)[C@H]2O)[C@H]2[C@@H]1[C@H](O)[C@H](O)[C@]2(C)O | -22.2% [at 28 µM] |  |
| O=C(Nc1ccc(-c2nc3ccccc3[nH]2)cc1)Nc1ccc2occc2c1 | 2.5% |  |
| C=Cc1nc(Nc2cc(F)cc(F)c2)nc(NC2CCCC2)n1 | 6.14% |  |
| Cc1cccc(CNc2nc(-c3ccccc3C(C)C)ncc2C)c1 | 9.99% |  |
| Cc1ccc(C2N=C(Nc3nc4ccccc4o3)NC3=C2C(=O)CCC3)cc1 (stereo not given) | 20.4% |  |
| O=S(=O)(Nc1nccs1)c1ccc(NCc2cc(Cl)ccc2O)cc1 | 21.7% |  |
| C=C1C(=O)O[C@@H]2/C=C(\CO)CC/C=C(\CO)[C@H](OC(C)=O)C(OC(=O)C(C)CC)C12 (stereo not given in full) | 0.502% [at 28 µM] |  |
| CCN(CC)CCCn1c(-c2ccccc2)nc2c(NCCOC)nc(C)nc21 | 11.6% |  |
| Oc1ccc(CNc2nccc3ccccc23)c2cccnc12 | -16% |  |
| Oc1ccc(CNCc2ccc3c(c2)OCO3)c2cccnc12 | 15.3% |  |
| COc1ccc(Nc2nc(-c3ccncc3)nc3ccccc23)cc1F | 1.45% |  |
| O=C(Nc1cc(C(F)(F)F)cc(C(F)(F)F)c1)Nc1nnc(-c2ccncc2)s1 | -6.6% |  |
| Cc1cc(C)cc(Cn2ncc3c4sc(C)cc4n(C)c3c2=O)c1 | 7.7% |  |
| COCC1CCCN(C(=O)CC(c2ccc3c(c2)OCO3)c2c(O)cc(OC)cc2OC)C1 (stereo not given) | -1.89% [at 114 µM] |  |
| CCOc1ccc(CCNC(=O)c2cc3sccc3n2C)cc1OCC | -2.39% |  |

| SMILES | activity change, negative = inhibition | Potency |
| --- | --- | --- |
| COc1cccc(CNc2ccc(S(=O)(=O)Nc3nccs3)cc2)c1 | 7.59% |  |
| Cc1ccsc1CN(C)c1ncnc2ccc(-c3ccc([C@@H](C)O)o3)cc12 |  | inactive |
| COCCNc1nc(C)nc2c1nc(-c1ccccc1)n2C1CCN(Cc2ccccc2)C1 (stereo not given) | -1.77% |  |
| O=c1c2ccc(Cl)cc2nc2sc(Nc3ccc4c(c3)CCC4)nn12 | -9.03% |  |
| Cc1cc(C)nc(NC(=S)N2CCN(c3ccccn3)CC2)c1 |  | inactive |
| O=S(=O)(Nc1ccc(S(=O)(=O)Nc2nccs2)cc1)c1ccc2ccccc2c1 | -1.1% |  |
| O=C1CCCC2=C1C(c1[nH]ncc1Cl)NC(=NCc1ccccn1)N2 (stereo not given) | 3.43% |  |
| Cc1cn([C@H]2C[C@H](N[S+](=O)([O-])c3ccc4c(c3)OCCO4)[C@@H](CO)O2)c(=O)[nH]c1=O | 0.0885% |  |
| Cc1nc(N2CCOCC2)c2nc(-c3ccccc3)n(CCCN(C)C)c2n1 | -6.01% |  |
| Cc1ccc(-c2nc3c(c(SCC(=O)Nc4cccc(C(=O)O)c4)n2)Cc2cccc(C)c2O3)cc1 | 5.93% |  |
| Cc1noc(C)c1-c1ccc2ncnc(NCc3ccc(Br)cc3)c2c1 | 4.07% |  |
| CN1CCN(Nc2nn3c(=O)c4ccccc4nc3s2)CC1 | -10.6% |  |
| Cc1ccc(-c2nc(NCC(=O)Nc3cccc(C(=O)O)c3)c3ccccc3n2)cc1 | 3.43% |  |
| C=C1C(=O)O[C@@H]2/C=C(/C)[C@@H](OC(C)=O)C/C=C(\C)C[C@@H](OC(=O)/C(=C/CO)CO)[C@@H]12 | -10.5% [at 28 µM] |  |
| N#CN1CCC(NC(=O)c2ccc(F)cc2)CC1 | -2.22% |  |
| CCc1ccc(NC(=O)C(=O)NNC(=O)Cc2ccc(Cl)c(Cl)c2)cc1 | -7.67% |  |
| COCCNc1nc(C)nc2c1nc(-c1ccccc1)n2CCN1CCCC1 | -2.78% |  |
| O=C1c2ccccc2C(=O)N1c1cccc(Cl)c1 | -4% |  |
| Cc1ccc(OCCn2c(CCNCC3CCCCC3)nc3ccccc32)cc1 | 16.3% |  |
| COc1ccc([S+](=O)([O-])N2CCCN([S+](=O)([O-])c3ccc(OC)c(N)c3)CC2)cc1N | -2.38% |  |
